Measles CPE – protection of cells from measles virus; 1.5% of 140,000 active; protection (pct of control), % at 4 µM; Measles virus-infected cells, CPE protection, absorbance; in the data active means protection mostly above about 24%, no sharp cut-off; inactive means mostly below about 26%
CYP2C9 act – activators of human CYP2C9 | recombinant CYP2C9, luciferin-H conversion, luminescence; stronger effect = higher value; factor 1 = untreated enzyme, 0 = blocked | activation factor at 5 µM | 1.4% of 96,000 active | AID 1024;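 active means activation factor of 2 or more for CYP2C9 at a 5 µM dose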;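 further: 0 = sulfaphenazole-blocked wells and 1 = vehicle-only wells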
Target sequence (P11712 whole entry, looked up): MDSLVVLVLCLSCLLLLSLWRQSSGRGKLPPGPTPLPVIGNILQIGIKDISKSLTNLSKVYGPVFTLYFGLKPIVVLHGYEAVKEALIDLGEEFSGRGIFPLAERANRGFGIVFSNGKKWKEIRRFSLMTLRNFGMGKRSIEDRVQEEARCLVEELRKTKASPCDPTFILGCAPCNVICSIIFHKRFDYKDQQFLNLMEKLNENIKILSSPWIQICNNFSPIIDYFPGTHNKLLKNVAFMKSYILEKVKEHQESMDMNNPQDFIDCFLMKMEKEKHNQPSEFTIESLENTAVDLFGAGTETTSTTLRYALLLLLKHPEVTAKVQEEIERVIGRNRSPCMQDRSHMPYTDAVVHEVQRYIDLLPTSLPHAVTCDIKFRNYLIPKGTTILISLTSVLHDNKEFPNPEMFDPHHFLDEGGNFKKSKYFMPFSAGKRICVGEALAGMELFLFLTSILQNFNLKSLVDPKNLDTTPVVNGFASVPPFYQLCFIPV
CYP2C19 act – activators of human cytochrome P450 2C19; P33261; recombinant CYP2C19, luciferin-H EGE luminescence; stronger effect = higher value; 0 = fully inhibited enzyme, 1 = untreated enzyme; activation factor at 5 µM; 96,000 tested, under 10 active; AID 1025;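 active means activation factor of at least 2 at 5 µM in the primary screen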;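 further: 0 = wells with 2.5 mM tranylcypromine and 1 = vehicle-only wells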
CYP2C9 inhib – human CYP2C9 inhibition. 20% of 96,000 active. inhibition, % at 5 µM. CYP2C9 Supersomes, luciferin-H conversion, luminescence. AID 777;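 active means blocking of liver enzyme CYP2C9 beyond about 50% at 5 µM, limit read from the data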
CYP2C19 inhib – inhibitors of human CYP2C19; CYP2C19 Supersomes, luciferin-H EGE luminescence, 30 min; inhibition, % at 5 µM; 21% of 96,000 active;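 active means CYP2C19 inhibition above a set limit at 5 µM in the primary screen, cut at about 50% in these data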;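 further: plate controls were negative control wells for no effect and 2.5 mM tranylcypromine positive control for full effect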
The depositor's hits bear a star; x = no result given. A selection: hits, their analogues and other compounds. The true share with any hit is near 22%.

SMILES | Measles CPE | CYP2C9 act | CYP2C19 act | CYP2C9 inhib | CYP2C19 inhib
N#Cc1nc(COc2ccc(F)cc2)oc1N1CCN(Cc2ccccc2)CC1 | 5 | 0.1 | 0.3 | 93* | 73*
Cc1ccc2c(c1)nc(NCCO)n2C | 31 | 0.8 | 0.9 | 20 | 9
CCc1cccc2c(C(=O)CSc3nncn3-c3ccc(OC)cc3)c[nH]c12 | 5 | x | x | x | x
O=C1C2C3C=CC([C@@H]2C(=O)N1Cc1cccnc1)C31CC1 (some centres not stated) | 45* | 0.9 | 0.3 | 6 | 72*
CCOC(=O)C1=C(C)NC(=O)NC1c1cc2c(cc1Br)OCO2 (configuration not stated) | 8 | x | x | x | x
O=S(=O)(Nc1cccc2nsnc12)c1ccccc1 | 10 | 0.1 | 0.3 | 86* | 71*
CC1=C(C#N)C(Nc2cc(C)ccn2)(C(F)(F)F)C(=O)N1 (configuration not stated) | 21 | 0.7 | 0.2 | 26 | 76*
CCCCOC(=O)CSC1=C(C#N)C(c2ccccc2OC)C(C#N)C(=O)N1 (configuration not stated) | 4 | 0.5 | 0.4 | 55* | 64*
Cc1ccc(-n2nc3c(c2NC(=O)C(C)(C)C)CSC3)c(C)c1 | 4 | 0.8 | 0.7 | 25 | 28
Cn1c(CCCNC(=O)c2cccs2)nc2ccccc21 | 5 | 1.3 | 0.7 | -30 | 26
CCOc1ccc(N/C(C)=C/C(=O)c2ccc(C)o2)cc1 | 16 | 0.8 | 0.5 | 21 | 52*
O=C1CC(c2ccccc2)Cc2nc3ncnn3cc21 (configuration not stated) | 15 | 0.9 | 0 | 7 | 99*
CC(C)(C)c1nnc(NC(=O)Cc2ccc(Br)cc2)s1 | 2 | x | x | x | x
CNC(=O)C1CCC(=O)N1Cc1ccccc1Cl (configuration not stated) | 8 | 1.1 | 1 | -6 | -1
COc1ccc(NC(=O)CN(C)S(=O)(=O)c2cccc3nsnc23)cc1OC | 4 | x | x | x | x
CCC(C)N(C(=O)COC(=O)c1cn(CC)c2nc(C)ccc2c1=O)C1CCS(=O)(=O)C1 (configuration not stated) | x | 1.1 | 1.2 | -10 | -15
Cn1c(CSc2nc3ccc(Br)cc3[nH]2)nc2ccccc21 | 7 | 0.8 | 0.2 | 23 | 82*
COc1ccc(C2CC(c3ccccc3)=NN2C(=O)COC(=O)c2cc(S(=O)(=O)N3CCOCC3)ccc2F)cc1 (configuration not stated) | 15 | x | x | x | x
Cc1ccc(C)c(/C(O)=C2\C(=O)C(=O)N(CCCn3ccnc3)C2c2cccnc2)c1 (configuration not stated) | 16 | x | x | x | x
CCOCC(=O)Nc1c(C(=O)Nc2ccc(OC)cc2OC)oc2ccccc12 | 5 | 0.3 | 0.8 | 71* | 22
CCOC(=O)c1c(-c2ccc(OC)cc2)csc1NC(=O)CCN1C(=O)c2ccccc2C1=O | 9 | 0.2 | 0.4 | 78* | 55*
CCC1(CC)Nc2ccccc2C(=O)N1c1ccc(NC(C)=O)cc1 | 13 | 1 | 0.3 | -2 | 74*
O=C(CSc1nc2ccccc2[nH]1)NC(=O)NCc1ccco1 | 7 | 0.8 | 0.4 | 22 | 57*
Cc1sc(NC(=O)c2ccc(OCC(C)C)cc2)c(C(N)=O)c1-c1ccc(Cl)cc1Cl | 2 | 0.3 | 0.9 | 68* | 12
N#Cc1cn(OCc2ccccc2)c(=O)[nH]c1=O | 31* | x | x | x | x
SMILES | Measles CPE | CYP2C9 act | CYP2C19 act | CYP2C9 inhib | CYP2C19 inhib
CCOC(=O)C1=C(C)NC(SCC(=O)O)=NC1c1ccccc1 (configuration not stated) | 4 | 0.8 | 0.8 | 16 | 16
Cc1c(C#N)c(NC(=O)c2cccc(Cl)c2)n(Cc2ccccc2)c1C | 12 | 1 | 1 | 3 | -1
C=CCn1c(N2C(=O)CC(Cc3ccccc3)C2=O)nc2ccccc21 (configuration not stated) | 5 | 1 | 0.2 | -3 | 79*
Cc1onc(-c2c(F)cccc2Cl)c1C(=O)N1CCN(S(C)(=O)=O)CC1 | 4 | 1.2 | 1 | -22 | -1
CCN(CC(=O)Nc1ccc2c(c1)OCO2)Cc1nc2ccccc2c(=O)[nH]1 | 11 | 0.2 | 0.2 | 81* | 77*
COc1ccc(-n2nccc2-c2nn(-c3cccc(OC)c3)c(=O)n(C)c2=O)cc1 | 3 | 0.4 | 0.1 | 62* | 89*
COc1ccc(C2/C(=C(/O)c3ccccc3)C(=O)C(=O)N2C)cc1 (configuration not stated) | 2 | 0.9 | 1.1 | 8 | -9
CC1CCCC(C)N1C(=O)CSc1nnc(NC(=O)Cc2cccs2)s1 (configuration not stated) | 46* | 0.8 | 0.8 | 19 | 16
Cn1c(=O)[nH]c(=O)c2c1nc(N1CCCCCC1)n2CC(N)=O | 11 | x | x | x | x
Cc1ccc(Nc2nc(Oc3ccc(OCc4ccccc4)nn3)nc(N3CCOCC3)n2)cc1 | 2 | 0.2 | 0.2 | 77* | 82*
COc1cc(OC)c(C2=NOC(C(=O)N3CCc4ccccc4C3)C2)cc1Cl (configuration not stated) | 5 | 2.1* | 0.4 | -113 | 59*
CC(=O)Nc1cc(C(C)(C)C)c(O)c(C(C)(C)C)c1 | 8 | 0.1 | 0.8 | 88* | 22
Cc1ccc(C2=NC(C)(C)NC2=O)cc1 | 18 | 1 | 0.2 | 3 | 84*
Cc1cc(S(=O)(=O)N2CCCC2)c(C)s1 | 5 | 1.1 | 0.9 | -7 | 14
Cc1c(C(=O)N2CCCC2)oc2c1-c1[nH]ncc1CC2 | 31* | x | x | x | x
CC(C)(C)c1ccc(-c2nnc3sc(-c4ccncc4)nn23)cc1 | 5 | 0.5 | 0.4 | 53* | 58*
COC(=O)c1cn(CCOc2ccccc2)c2ccccc12 | 1 | 0 | 0 | 97* | 96*
O=C(CSc1nnc(-c2cccnc2)n1Cc1ccco1)c1ccc(Br)cc1 | 5 | 0.2 | 0.1 | 80* | 88*
O=C(COC(=O)c1ccc(-c2ccc([N+](=O)[O-])cc2)o1)NC(=O)NC12CC3CC(CC(C3)C1)C2 | 6 | x | x | x | x
CCOC(=O)N1CCN(C(=O)c2cc(-c3ccc(OCC)cc3)nc3ccccc23)CC1 | 3 | 0.2 | 0.8 | 76* | 16
COc1cc2c(cc1OC)C(c1cccc(OC)c1OC)CC(=O)N2 (configuration not stated) | 16 | 0.7 | 0.8 | 32 | 18
Cc1onc(-c2ccccc2Cl)c1C(=O)Nc1ccccc1C(N)=O | 8 | 0.6 | 0.4 | 38 | 56*
CCC(=O)Nc1nnc(C(C)(C)C)s1 | 51 | 1 | 1 | -4 | -1
N#CC1=C(N)OC2=C(C(=O)CCC2)C1c1ccsc1 (configuration not stated) | 4 | 0.7 | 0.4 | 28 | 57*
O=C(c1ccco1)c1cn(CC(=O)N2CCCc3ccccc32)c2ccccc12 | 4 | 0 | 0 | 100* | 98*
CSc1ccc(C2C(C#N)=C(N)N(c3ccccc3)C3=C2C(=O)CCC3)cc1 (configuration not stated) | 10 | 0.1 | 0.3 | 90* | 74*
COc1cc2ccccc2c2c1CCCC2=O | 5 | 1.4 | 0.4 | -38 | 59*
CC(C)(C)C(=O)Nc1cccc(C(=O)c2cccc(NC(=O)C(C)(C)C)c2)c1 | 2 | 0.8 | 0.5 | 22 | 55*

Screening data deposited in PubChem BioAssay by several laboratories.
